Cav32 inh: inhibitors of human Cav3.2 T-type calcium channel. O95180. Cav3.2-expressing cells, Fluo-4 calcium fluorescence FDSS; stronger effect = lower value. B-score at 10 µM. 100,000 tested, 4% active. AID 449739;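 active means single-dose well whose peak fluorescence ratio is a statistical outlier from its plate by either plate-standardised score or position-corrected B-score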
CYP2C19 inhib: human CYP2C19 inhibition. P33261. CYP2C19 Supersomes, luciferin-H EGE luminescence, 30 min. inhibition, % at 5 µM. 96,000 tested, 21% active. AID 778;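 active means CYP2C19 inhibition above a set limit at 5 µM in the primary screen, cut at about 50% in these data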;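 further: plate controls were negative control wells for no effect and 2.5 mM tranylcypromine positive control for full effect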
CYP2C9 inh: inhibitors of human CYP2C9. P11712. CYP2C9 Supersomes, luciferin-H conversion, luminescence. inhibition, % at 5 µM. 96,000 tested, 20% active;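 active means blocking of liver enzyme CYP2C9 beyond about 50% at 5 µM, limit read from the data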
Target sequence (P11712 whole entry, looked up): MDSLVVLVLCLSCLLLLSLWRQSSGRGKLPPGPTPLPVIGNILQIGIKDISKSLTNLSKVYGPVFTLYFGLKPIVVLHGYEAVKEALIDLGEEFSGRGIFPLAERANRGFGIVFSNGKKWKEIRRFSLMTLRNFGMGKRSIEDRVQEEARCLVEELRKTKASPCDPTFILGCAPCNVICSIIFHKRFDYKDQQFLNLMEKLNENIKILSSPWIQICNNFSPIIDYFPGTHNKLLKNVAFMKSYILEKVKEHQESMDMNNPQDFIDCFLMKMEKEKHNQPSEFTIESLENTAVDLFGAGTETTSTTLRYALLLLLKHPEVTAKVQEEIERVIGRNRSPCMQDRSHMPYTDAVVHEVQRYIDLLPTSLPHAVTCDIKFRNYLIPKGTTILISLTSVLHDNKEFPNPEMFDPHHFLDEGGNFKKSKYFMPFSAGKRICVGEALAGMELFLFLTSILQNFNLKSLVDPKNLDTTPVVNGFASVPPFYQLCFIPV
CYP2C19 act: increases human CYP2C19 enzyme activity | recombinant CYP2C19, luciferin-H EGE luminescence; stronger effect = higher value; 0 = fully inhibited enzyme, 1 = untreated enzyme | activation factor at 5 µM | AID 1025 | P33261 | 96,000 tested, under 10 active;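 active means activation factor of at least 2 at 5 µM in the primary screen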;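 further: 0 = wells with 2.5 mM tranylcypromine and 1 = vehicle-only wells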
CYP2C9 act: increases human cytochrome P450 2C9 activity; 96,000 tested, 1.4% active; AID 1024; P11712; recombinant CYP2C9, luciferin-H conversion, luminescence; stronger effect = higher value; factor 1 = untreated enzyme, 0 = blocked; activation factor at 5 µM;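 active means activation factor of 2 or more for CYP2C9 at a 5 µM dose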;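 further: 0 = sulfaphenazole-blocked wells and 1 = vehicle-only wells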
An asterisk follows results filed as active. Compounds with a hit are over-represented: about 27% of the library has one in this group of screens.

`CN(C1CCCCC1)S(=O)(=O)c1ccc(NC(=O)c2ccco2)cc1` gave Cav32 inh -1.98, CYP2C19 inhib 23.6, CYP2C9 inh 44.4, CYP2C19 act 0.8 and CYP2C9 act 0.6.
Clc1ccc(C2CC(c3ccco3)n3ncnc3N2)cc1Cl (stereo unspecified) was read as Cav32 inh -2.03.
CCOc1ccc(-c2nc(C#N)c(N3CCN(C)CC3)o2)cc1 was read as Cav32 inh 0.369, CYP2C19 inhib 11.5, CYP2C9 inh -18.7, CYP2C19 act 0.9 and CYP2C9 act 1.2.
`Cc1cccc(C)c1NC(=O)Cn1c(CN2CCCCC2)nc2ccccc2c1=O` gave Cav32 inh -0.897.
For Cc1ccc(-n2nc(-c3cccs3)cc2C(=O)NCC2CCCO2)c(C)c1 (stereo unspecified) the results were Cav32 inh -4.41*, CYP2C19 inhib 64.8*, CYP2C9 inh 89.8*, CYP2C19 act 0.4 and CYP2C9 act 0.1.
For COC(=O)CCc1c(C)[nH]c(C(=O)OCc2ccccc2)c1C the results were Cav32 inh -3.19, CYP2C19 inhib 62.3*, CYP2C9 inh 35.7, CYP2C19 act 0.4 and CYP2C9 act 0.6.
c1cncc(-c2nc(NCc3ccco3)c3ccccc3n2)c1 was read as Cav32 inh 0.834, CYP2C19 inhib 24.3, CYP2C9 inh 62.1*, CYP2C19 act 0.8 and CYP2C9 act 0.4.
For CCOc1cc(C)c(Cl)cc1S(=O)(=O)NCc1ccco1 the results were Cav32 inh -1.96, CYP2C19 inhib 16.4, CYP2C9 inh -103.3, CYP2C19 act 0.8 and CYP2C9 act 2*.
`Cc1ccc2[nH]c(=O)c(CN(Cc3ccc4c(c3)OCO4)Cc3nnnn3C3CCCC3)cc2c1` gave CYP2C19 inhib 42.0, CYP2C9 inh 61.0*, CYP2C19 act 0.6 and CYP2C9 act 0.4.
`COc1cc(-c2nc3ccccc3s2)ccc1O` gave Cav32 inh -4.27, CYP2C19 inhib 17.2, CYP2C9 inh -12.1, CYP2C19 act 0.8 and CYP2C9 act 1.1.
Nn1c(SCC(=O)NC(=O)NCc2ccco2)nnc1-c1ccc(OC(F)F)cc1 was read as CYP2C19 inhib 71.4*, CYP2C9 inh 31.2, CYP2C19 act 0.3 and CYP2C9 act 0.7.
Screening Cc1ccc(S(=O)(=O)N(C)c2ccc(NS(C)(=O)=O)cc2)cc1 returned CYP2C19 inhib 66.3*, CYP2C9 inh -100.5, CYP2C19 act 0.3 and CYP2C9 act 2*.
Cn1ccnc1SCC(=O)NC1CCCCC1 was read as Cav32 inh -0.067, CYP2C19 inhib 91.9*, CYP2C9 inh -4.6, CYP2C19 act 0.1 and CYP2C9 act 1.
O=C(CCNS(=O)(=O)c1cccc2nsnc12)Nc1ccc2c(c1)OCCO2 was read as Cav32 inh 0.412, CYP2C19 inhib 10.4, CYP2C9 inh 36.8, CYP2C19 act 0.9 and CYP2C9 act 0.6.
`COc1ccccc1NC(=O)C(=O)NNC(=O)c1ccco1` gave Cav32 inh -0.145, CYP2C19 inhib -3.5, CYP2C9 inh -11.3, CYP2C19 act 1 and CYP2C9 act 1.1.
COc1ccc(OC)c(NC(=O)CSc2nc3ccccc3c(=O)n2CCNC(C)=O)c1 was read as Cav32 inh 3.59*.
COc1ccc(NC(=O)Nc2cc(C)ccc2OC(F)F)c(OC)c1 was read as Cav32 inh -4.01, CYP2C19 inhib 33.0, CYP2C9 inh 30.1, CYP2C19 act 0.7 and CYP2C9 act 0.7.
`COC(=O)c1ccc(/C=N/n2cnnc2)cc1` gave Cav32 inh 0.566, CYP2C19 inhib 47.3, CYP2C9 inh 28.8, CYP2C19 act 0.5 and CYP2C9 act 0.7.
CC(C)C[C@@H](CO)NC(=O)CC[C@H](NC(=O)OC(C)(C)C)C(=O)N(Cc1ccccc1)Cc1ccccc1 was read as Cav32 inh -0.879.
CC(=O)Nc1ccc(C(=O)OCC(=O)c2ccc(C)c([N+](=O)[O-])c2)cc1 was read as Cav32 inh 0.554, CYP2C19 inhib 30.5, CYP2C9 inh 50.7*, CYP2C19 act 0.7 and CYP2C9 act 0.5.
